Results on six molecules are retold here after PubChem BioAssay (EPA / NIEHS).

The nature of assay [1]: BSK_BF4T_SRB: Viability Assessment in the BioMAP Diversity Plus: BF4T Assay (AID 2284274).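 As to AC50: measured 24 h after compound addition.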 As to conditions: primary human bronchial epithelial cells with fibroblasts. The method, boiled down: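 Cytotoxicity measured as total protein: cells fixed with 10% TCA, stained with 0.1% SRB, read at 560 nm. Bronchial epithelial/dermal fibroblast co-culture, 24 h after dosing, with positive-direction fitting relative to DMSO.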

Read-out in assay [2]: urokinase Plasminogen Activator (uPA), PLAU (gene 5328)
The assay is described as follows: BSK_BF4T_uPA: BioMAP Diversity Plus: BF4T Assay for urokinase Plasminogen Activator (uPA) Biomarker Activity (AID 2284275). The settings on record: primary human bronchial epithelial cells with fibroblasts. The method, boiled down: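 uPA levels measured by ELISA at 24 hours in BF4T cultures (bronchial epithelial cells plus dermal fibroblasts) and compared with DMSO; cytotoxicity tracked in parallel cultures by sulforhodamine B staining.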

Read-out in assay [3]: Matrix Metallopeptidase 9 (MMP9), MMP9 (gene 4318)
The assay is described as follows: BSK_BF4T_MMP9: BioMAP Diversity Plus: BF4T Assay for Matrix Metallopeptidase 9 (MMP9) Biomarker Activity (AID 2284276). The settings on record: primary human bronchial epithelial cells with fibroblasts. An outline of the steps: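 MMP-9 levels were measured by ELISA after 24 h exposure of bronchial epithelial cell/dermal fibroblast co-cultures, with DMSO as baseline. Parallel cultures were stained with 0.1% SRB after TCA fixation, read at 560 nm, to flag overt cytotoxicity.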

Read-out in assay [4]: Intercellular Adhesion Molecule 1 (ICAM1), ICAM1 (gene 3383)
Nature of the assay: BSK_BE3C_ICAM1: BioMAP Diversity Plus: BE3C Assay for Intercellular Adhesion Molecule 1 (ICAM1) Biomarker Activity (AID 2284278).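 As to outcome: cell-surface ICAM-1 protein level quantified by ELISA.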 The settings on record: primary human bronchial epithelial cells. An outline of the steps:
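ICAM-1 quantified by ELISA and fitted against DMSO baseline, 24 h post-dosing in BE3C cultures of primary human lung bronchial epithelial cells. Cytotoxicity checked in parallel cultures by total protein SRB staining.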

Read-out in assay [5]: Interferon-inducible T-cell alpha chemoattractant (ITAC), CXCL11 (gene 6373)
Nature of the assay: BSK_BE3C_ITAC: BioMAP Diversity Plus: BE3C Assay for Interferon-inducible T-cell alpha chemoattractant (ITAC) Biomarker Activity (AID 2284279). As to conditions: primary human bronchial epithelial cells. An outline of the steps:
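The assay measures I-TAC levels by ELISA in human primary bronchial epithelial cell cultures 24 hours after chemical treatment. Values reflect signal increase over the DMSO baseline.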

Read-out in assay [6]: Interleukin-8 (IL8), CXCL8 (gene 3576)
Nature of the assay: BSK_BE3C_IL8: BioMAP Diversity Plus: BE3C Assay for Interleukin-8 (IL8) Biomarker Activity (AID 2284280). As to conditions: primary human bronchial epithelial cells. The method, boiled down:
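Dose human bronchial epithelial cells with chemical; incubate 24 h; quantify IL-8 by ELISA; fit response upward versus DMSO controls.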

Read-out in assay [7]: Epidermal growth factor receptor (EGFR), EGFR (gene 1956)
The assay is described as follows: BSK_BE3C_EGFR: BioMAP Diversity Plus: BE3C Assay for Epidermal growth factor receptor (EGFR) Biomarker Activity (AID 2284281). The settings on record: primary human bronchial epithelial cells. An outline of the steps:
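ELISA read-out of EGFR levels on human bronchial epithelial primary cells collected 24 h post-dosing. DMSO served as negative control and baseline for gain-of-signal fitting.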

Read-out in the next assay: KRT18 (gene 3875)
The assay is described as follows: BSK_BE3C_Keratin818: BioMAP Diversity Plus: BE3C Assay for Keratin 818 Biomarker Activity (AID 2284282). The settings on record: primary human bronchial epithelial cells. An outline of the steps:
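ELISA readout of Keratin 8/18 in human primary bronchial epithelial cultures after 24 h chemical exposure, DMSO baseline. Parallel SRB staining (0.1%, TCA-fixed, 560 nm) served as cytotoxicity check.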

Read-out in assay [8]: Matrix Metallopeptidase 9 (MMP9), MMP9 (gene 4318)
The assay is described as follows: BSK_BE3C_MMP9: BioMAP Diversity Plus: BE3C Assay for Matrix Metallopeptidase 9 (MMP9) Biomarker Activity (AID 2284283). As to conditions: primary human bronchial epithelial cells. An outline of the steps:
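Human primary bronchial epithelial cells exposed 24 h to compound. MMP9 quantified by ELISA. SRB total-protein staining of parallel cultures assesses cytotoxicity. Positive-direction fit relative to DMSO.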

Read-out in assay [9]: Plasminogen activator inhibitor-1 (PAI1), SERPINE1 (gene 5054)
Nature of the assay: BSK_CASM3C_PAI1: BioMAP Diversity Plus: CASM3C Assay for Plasminogen activator inhibitor-1 (PAI1) Biomarker Activity (AID 2284284).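 Also: PAI-1 protein level measured by ELISA 24 h after dosing.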 As to conditions: primary human coronary artery smooth muscle cells.

Read-out in assay [10]: Monocyte Chemoattractant Protein-1 (MCP1), CCL2 (gene 6347)
The assay is described as follows: BSK_hDFCGF_MCP1: BioMAP Diversity Plus: hDFCGF Assay for Monocyte Chemoattractant Protein-1 (MCP1) Biomarker Activity (AID 2284285). The settings on record: primary human foreskin fibroblasts. The method, boiled down: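 MCP-1 ELISA readout was taken 24 hours after dosing primary human dermal fibroblasts in the hDFCGF system, with DMSO as baseline. Parallel sulforhodamine B staining of total protein tracked overt cytotoxicity.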

Read-out in assay [11]: Vascular cell adhesion molecule 1 (VCAM1), VCAM1 (gene 7412)
The assay is described as follows: BSK_IMphg_VCAM1: BioMAP Diversity Plus: IMphg Assay for Vascular cell adhesion molecule 1 (VCAM1) Biomarker Activity (AID 2284286). As to conditions: primary human endothelial cells with macrophages. An outline of the steps:
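ELISA read-out of VCAM-1 on venular endothelial cell/macrophage co-cultures at 24 h post-treatment, with DMSO as baseline and positive-direction fitting. Parallel sulforhodamine B total-protein staining (560 nm) served as the overt cytotoxicity measure.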

Read-out in assay [12]: Intercellular Adhesion Molecule 1 (ICAM1), ICAM1 (gene 3383)
The assay is described as follows: BSK_hDFCGF_ICAM1: BioMAP Diversity Plus: hDFCGF Assay for Intercellular Adhesion Molecule 1 (ICAM1) Biomarker Activity (AID 2284287). The settings on record: primary human foreskin fibroblasts. The method, boiled down: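 ICAM-1 ELISA readout 24 h after dosing, DMSO as baseline, in human dermal foreskin fibroblast cultures. Cytotoxicity checked in parallel wells by SRB staining (0.1% SRB, 10% TCA fixation, 560 nm).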

Read-out in a further assay: CD40, CD40 (gene 958)
The assay is described as follows: BSK_IMphg_CD40: BioMAP Diversity Plus: IMphg Assay for CD40 Biomarker Activity (AID 2284288). The settings on record: primary human endothelial cells with macrophages. The method, boiled down:
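ELISA read-out of cell-surface CD40 at 24 h in human venular endothelial cell/macrophage co-cultures. Activity fitted in the positive direction against DMSO; parallel SRB staining (560 nm) gauges overt cytotoxicity.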

Read-out in assay [13]: TIMP metallopeptidase inhibitor 2 (TIMP2), TIMP2 (gene 7077)
The assay is described as follows: BSK_hDFCGF_TIMP2: BioMAP Diversity Plus: hDFCGF Assay for TIMP metallopeptidase inhibitor 2 (TIMP2) Biomarker Activity (AID 2284289). As to conditions: primary human foreskin fibroblasts. An outline of the steps: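 Primary human foreskin fibroblasts in the hDFCGF system, dosed for 24 h; TIMP-2 level measured by ELISA, fitted in the positive direction against DMSO; cytotoxicity checked in parallel by sulforhodamine B total protein staining.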

Read-out in assay [14]: Interleukin-1 alpha (IL1a), IL1A (gene 3552)
The assay is described as follows: BSK_IMphg_IL1a: BioMAP Diversity Plus: IMphg Assay for Interleukin-1 alpha (IL1a) Biomarker Activity (AID 2284290). The settings on record: primary human endothelial cells with macrophages. The method, boiled down: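 IL-1α is quantified by ELISA at 24 h in the endothelial/macrophage IMphg co-culture, with gain of signal fitted relative to DMSO. Parallel SRB total-protein staining flags overt toxicity.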

The nature of assay [15]: BSK_IMphg_SRB: Viability Assessment in the BioMAP Diversity Plus: IMphg Assay (AID 2284292).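 Also: measured one day after compound addition.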 As to conditions: primary human endothelial cells with macrophages. An outline of the steps: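 SRB viability endpoint: cultures of human endothelial cells plus macrophages fixed with 10% TCA, stained with 0.1% SRB, read at 560 nm 24 h post-dosing. Only gain-of-signal fitted, relative to DMSO.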

Structures are written as SMILES. “And” between values parts separate entries of the source, which are not always exact repeats. Equal entries are not always repeated. Some structures have more than one record in an assay (separate samples or runs), and their calls can disagree. The source made the active and inactive calls. The calls were made as follows: active = hit-call score of the fitted dose curve at least 0.9, where 1 is the maximum; inactive = score below 0.9.

A word on the AC50: it is the concentration at which the activity in the assay is half-maximal.

In the case of `CNS(=O)(=O)C(F)(F)C(F)(F)C(F)(F)C(F)(F)C(F)(F)C(F)(F)C(F)(F)C(F)(F)F`, the outcome in [1], in assay [2], in [3], in assay [4], in assay [5] and in [7] was inactive. In addition, the outcome in the assay with KRT18 (gene 3875) is “inactive”; in assay [9], “inactive”; in [10], “inactive”; in assay [11] it was “inactive”; in assay [12], “inactive”; in the assay with CD40, CD40 (gene 958) it was “inactive”. In assay [13], the outcome was inactive. The AC50 in [6] is 30 µM (active) and 2.67 µM (active); in [8], 4.25 µM (active) and 373 nM (active); in assay [11], 16.3 µM (active); in assay [12], 36.8 µM (active); in assay [13] it was 7.96 µM (active); in [14], 6.58 µM (active) and 9.9 µM (active).
In the case of `OCC(F)(F)C(F)(F)C(F)(F)C(F)(F)C(F)(F)C(F)(F)CO`, the result in assay [1], in assay [2], in assay [3], in assay [4], in assay [5] and in [6] was inactive. Further, the result (in assay [7]; with KRT18 (gene 3875); in assay [8]; in assay [9]; in assay [10]; in assay [11]) was inactive. Moreover, the outcome is “inactive” in assay [12]; “inactive” in the assay with CD40, CD40 (gene 958); “inactive” in assay [13]; “inactive” in assay [14].
Consider `CO[Si](C)(CCC(F)(F)C(F)(F)C(F)(F)C(F)(F)C(F)(F)C(F)(F)F)OC`, for which the result in assay [1], in [2], in assay [3], in [4], in assay [5] and in assay [6] was inactive. Moreover, the result (in assay [7]; with KRT18 (gene 3875); in assay [8]; in assay [9]; in assay [10]; in assay [11]) was inactive. For the same molecule, the outcome in assay [12] is “inactive”; with CD40, CD40 (gene 958), “inactive”; in assay [13] it was “inactive”; in assay [14], “inactive”.
In the case of `C=C(C)C(=O)OCC(F)(F)C(F)(F)C(F)(F)C(F)F`, the result in [1], in assay [2], in assay [3], in [4], in assay [5] and in [6] was inactive. For the same molecule, the outcome (in assay [7]; with KRT18 (gene 3875); in assay [8]; in assay [9]; in assay [10]; in assay [11]) was inactive. Moreover, the outcome in [12] is “inactive”; with CD40, CD40 (gene 958) it was “inactive”; in [13], “inactive”; in assay [14], “inactive”.
For `OC(O)C(F)(F)C(F)(F)F`, the result in assay [1], in assay [2], in assay [3], in assay [4], in [5] and in assay [6] was inactive. For the same molecule, the result (in [7]; with KRT18 (gene 3875); in [8]; in assay [9]; in assay [10]; in [11]) was inactive. Also, the outcome was “inactive” in assay [12]; “inactive” with CD40, CD40 (gene 958); “inactive” in assay [13]; “inactive” in [14].
Take `OCCCC(F)(F)C(F)(F)C(F)(F)C(F)(F)C(F)(F)C(F)(F)C(F)(F)C(F)(F)F`: the AC50 in [1] is 31.6 µM (active) and 29.4 µM (active); in assay [2], 22.5 µM (active) and 19.4 µM (active); in assay [3], 30 µM (active) and 17.2 µM (active); in [4], 47 µM (active) and 47.6 µM (active); in assay [5], 50.2 µM (active) and 51.8 µM (active); in assay [6], 11.4 µM (active) and 8.23 µM (active). The concentration at half-maximal activity (AC50) in [7] was 33 µM (active) and 21.3 µM (active); in the assay with KRT18 (gene 3875), 39.6 µM (active) and 42.8 µM (active); in [8], 50 µM (active) and 48.2 µM (active); in assay [9], 48.3 µM (active) and 45.4 µM (active); in [10] it was 7.74 µM (active) and 7.47 µM (active); in assay [11], 18 µM (active) and 17.8 µM (active). Also, the concentration at half-maximal activity (AC50) was 15.3 µM (active) and 9.92 µM (active) in [12]; 10.1 µM (active) and 10.9 µM (active) in the assay with CD40, CD40 (gene 958); 19 µM (active) and 14.6 µM (active) in [13]; 47.7 µM (active) and 51 µM (active) in assay [14]; 47.2 µM (active) and 31 µM (active) in assay [15].
